Test results as given in PMC7826789 (International Journal of Molecular Sciences, 2021).

Assays:
Conditions in all cases: Compound Concentration (nM):1000
[1] = test system: T1, SIK
T1 construct: gene SIK1

[2] = test system: SLK
[3] = test system: T2, SNARK
T2 construct: gene NUAK2

[4] = test system: SNRK
[5] = test system: SRC
[6] = test system: SRMS
[7] = test system: SRPK1
[8] = test system: SRPK2
[9] = test system: SRPK3
[10] = test system: STK16
[11] = test system: STK33
[12] = test system: STK35
[13] = test system: STK36
[14] = test system: STK39
[15] = test system: SYK
[16] = test system: SgK110
[17] = test system: T3, TAK1
T3 construct: gene MAP3K7

[18] = test system: TAOK1
[19] = test system: TAOK2
[20] = test system: TAOK3
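Note: KINOMEscan scanMAX binding as percent activity remaining versus control; lower means stronger binding.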

| Compound | Percent Control [1] [%] | Percent Control [2] [%] | Percent Control [3] [%] | Percent Control [4] [%] | Percent Control [5] [%] | Percent Control [6] [%] | Percent Control [7] [%] | Percent Control [8] [%] | Percent Control [9] [%] | Percent Control [10] [%] | Percent Control [11] [%] | Percent Control [12] [%] | Percent Control [13] [%] | Percent Control [14] [%] | Percent Control [15] [%] | Percent Control [16] [%] | Percent Control [17] [%] | Percent Control [18] [%] | Percent Control [19] [%] | Percent Control [20] [%] |
| --- | --- | --- | --- | --- | --- | --- | --- | --- | --- | --- | --- | --- | --- | --- | --- | --- | --- | --- | --- | --- |
| CC(C)COC(=O)c1ccc2c(c1)/C(=C/Nc1ccc(S(N)(=O)=O)cc1)C(=O)N2 [GW416981X] | 100 | 100 | 13 | 100 | 100 | 100 | 100 | 100 | 100 | 6.8 | 24 | 100 | 100 | 100 | 100 | 100 | 21 | 85 | 100 | 99 |
| CCn1c(-c2nonc2N)nc2c(C#CC(C)(C)O)nc(OCCNC)cc21.Cl [GSK949675] | 89 | 100 | 41 | 100 | 100 | 100 | 84 | 100 | 100 | 100 | 100 | 100 | 100 | 98 | 100 | 100 | 85 | 72 | 92 | 90 |
| CN(C)c1cc2c(Nc3ccc4c(cnn4Cc4ccccc4)c3)ncnc2cn1 [GW282974X] | 29 | 81 | 100 | 88 | 100 | 74 | 82 | 100 | 97 | 88 | 84 | 100 | 100 | 95 | 100 | 100 | 93 | 92 | 86 | 100 |
| COc1cc(/C=N/Nc2ncnc3[nH]ncc23)ccc1O [GW578748X] | 87 | 100 | 36 | 100 | 22 | 39 | 97 | 91 | 98 | 32 | 95 | 100 | 57 | 60 | 51 | 100 | 32 | 51 | 80 | 77 |
| CCS(=O)(=O)c1ccc(OC)c(Nc2ncc(-c3cccc(OC)c3)o2)c1 [GW580509X] | 97 | 100 | 96 | 100 | 26 | 54 | 96 | 100 | 100 | 37 | 100 | 100 | 100 | 100 | 96 | 100 | 81 | 100 | 100 | 100 |
| COc1cc2ncnc(Nc3ccc4c(cnn4Cc4ccccc4)c3)c2cc1OC.Cl [GW282449A] | 100 | 77 | 100 | 100 | 100 | 50 | 92 | 100 | 97 | 100 | 98 | 100 | 100 | 100 | 77 | 100 | 100 | 100 | 100 | 100 |
| COc1cc(C=NNc2ncnc3c2cnn3-c2ccccc2)ccc1O [GW513184X] | 79 | 79 | 87 | 100 | 59 | 100 | 33 | 100 | 100 | 100 | 100 | 80 | 82 | 100 | 38 | 100 | 59 | 100 | 100 | 95 |
| COc1cc(N2CCN(C(C)C)CC2)ccc1Nc1nc(Nc2ccc(F)cc2C(=O)NC[C@@H](O)CO)c2cc[nH]c2n1 [GSK1392956A] | 100 | 100 | 66 | 87 | 100 | 100 | 99 | 99 | 100 | 85 | 1.5 | 100 | 100 | 65 | 92 | 100 | 100 | 67 | 100 | 100 |
| COc1ccc2[nH]c3c4[nH]c5ccc(OC)cc5c4c4c(c3c2c1)C(=O)NC4=O [GW296115X] | 67 | 96 | 59 | 56 | 87 | 100 | 86 | 94 | 100 | 74 | 33 | 80 | 70 | 100 | 73 | 100 | 20 | 100 | 96 | 96 |
| NS(=O)(=O)c1ccc(N/N=C2\C(=O)Nc3ccc(Cl)cc32)cc1 [GW280670X] | 100 | 100 | 91 | 100 | 100 | 100 | 97 | 100 | 88 | 84 | 95 | 100 | 100 | 100 | 98 | 100 | 81 | 95 | 100 | 100 |
| COC(=O)Nc1nc2ccc(Oc3ccc(NC(=O)Nc4cc(C(F)(F)F)ccc4F)cc3)cc2s1.Cl [GW693917A] | 98 | 68 | 86 | 100 | 54 | 92 | 86 | 90 | 74 | 76 | 44 | 86 | 100 | 87 | 98 | 100 | 5.8 | 84 | 86 | 93 |
| COc1ccc2c(-c3ccnc(Nc4cccc(OC(F)(F)F)c4)n3)cnn2n1 [GW810372X] | 100 | 100 | 73 | 98 | 100 | 99 | 88 | 87 | 92 | 9.4 | 90 | 100 | 100 | 86 | 83 | 100 | 95 | 73 | 98 | 100 |
| Cl.O=C(Nc1ccc(Oc2ccc3[nH]c(NC(=O)c4ccccc4)nc3c2)cc1)Nc1cc(C(F)(F)F)ccc1F [GW709042A] | 100 | 70 | 92 | 89 | 98 | 91 | 89 | 93 | 70 | 88 | 29 | 95 | 100 | 100 | 99 | 100 | 58 | 90 | 91 | 98 |
| NS(=O)(=O)c1ccc(Nc2ncc(-c3ccccc3)o2)cc1 [GW572399X] | 100 | 100 | 79 | 100 | 100 | 100 | 94 | 100 | 98 | 31 | 100 | 100 | 100 | 100 | 93 | 100 | 100 | 72 | 97 | 86 |
| C[C@@H](Oc1cc(-n2cnc3ccc(OC4CCN(C)CC4)cc32)sc1C(N)=O)c1ccccc1Cl [GSK579289A] | 100 | 7.9 | 1 | 59 | 100 | 94 | 92 | 86 | 100 | 69 | 100 | 82 | 76 | 83 | 100 | 100 | 38 | 75 | 96 | 79 |
| O=C(Nc1n[nH]c2nc(-c3ccc(O)cc3)c(Br)cc12)C1CC1 [SB-725317] | 100 | 41 | 100 | 100 | 100 | 100 | 100 | 100 | 100 | 76 | 96 | 100 | 100 | 99 | 100 | 100 | 95 | 1 | 2.6 | 2.6 |
| C/C(Nc1ccc(S(N)(=O)=O)cc1)=C1/C(=O)Nc2ccccc21 [GW335962X] | 100 | 92 | 65 | 100 | 100 | 91 | 82 | 88 | 87 | 41 | 92 | 95 | 98 | 64 | 94 | 100 | 70 | 81 | 92 | 94 |
| CN(C)CCNC(=O)Nc1ccc(N(C)c2ccnc(Nc3ccc(CS(C)(=O)=O)cc3)n2)cc1.Cl [GW830900A] | 74 | 42 | 43 | 77 | 100 | 95 | 17 | 100 | 7.7 | 30 | 85 | 14 | 70 | 78 | 97 | 47 | 48 | 80 | 86 | 89 |
| Cl.O=C(O[C@H]1CN[C@H](C#Cc2cc3ncnc(Nc4ccc5c(cnn5Cc5ccccc5)c4)c3s2)C1)N1CCOCC1 [GSK200398A] | 100 | 98 | 100 | 100 | 100 | 92 | 84 | 85 | 100 | 100 | 90 | 99 | 100 | 83 | 91 | 100 | 100 | 91 | 97 | 100 |
| COc1ccccc1-c1cc(/C=C2\C(=O)Nc3ncc(Br)cc32)cc(Br)c1O [GW442130X] | 100 | 100 | 89 | 100 | 91 | 100 | 100 | 100 | 100 | 87 | 100 | 100 | 100 | 67 | 100 | 100 | 81 | 93 | 100 | 89 |
